From PubChem BioAssay (NCATS) come the findings set out here.

A number with no mark means an inactive call. Results filed as inconclusive are left out. The source made the active and inactive calls. Unless noted, calls follow the shape of the dose curve; as a rule, active = well fitted curve in the direction sought with a large enough effect; inconclusive = small, poorly fitted or top-dose-only effect, or another doubt; inactive = no such curve, though single readings can be large; an effect the other way counts as inactive or inconclusive.

For assay [1], the target named is Lysosomal acid glucosylceramidase (Homo sapiens) (UniProt P04062). Briefly: Glucocerebrosidase-p2 (AID 348; in the data active = potency below about 10 µM; also: potency is read from the fitted curve at half-maximal effect). Conditions: purified GBA, blue fluorogenic substrate, 40 min. A digest of the protocol:
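Normal human glucocerebrosidase (0.2 nM) with blue fluorogenic substrate (80 uM final) in citrate/phosphate pH 5.9 with 10mM sodium taurocholate, 0.01% tween-20; 40 min RT, NaOH/glycine stop; fluorescence Ex 365/Em 440; AC50 from a titration from 0.6 nM upwards.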

Assay [2] in a line: NFAT Signaling Pathway (AID 444; active = well fitted curve in either direction with a large enough effect, not every such curve was filed as active;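 also: carbachol stimulus at about its EC50 of 1 µM final; % is scaled to controls: 0 for no effect and ±100 for the full control effect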). Conditions: Jurkat NFAT-bla M1, carbachol, beta-lactamase ratio, 5 h; at 7.69 µM (top of the series) unless noted. An outline of the steps:
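Read-out: CCF4 FRET ratio (460 nm/530 nm) after 1 h RT dye loading, used for %activity and AC50 from titration series. Cells: Jurkat NFAT-β-lactamase/M1 line, treated with compound plus 1 uM carbachol for 5 h, 37 °C.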

The nature of assay [3]: Stat Signaling Pathway (AID 446; active = well fitted curve in either direction with a large enough effect, not every such curve was filed as active;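 also: ME-180 cervical cancer cells given 40 pM IL-6 alongside compound; SIE-controlled beta-lactamase reporter measured as 460/530 nm FRET emission ratio; % is scaled to controls: 0 for no effect and ±100 for the full control effect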). Conditions: ME-180 SIE beta-lactamase reporter, IL-6 stimulated, 5 h; at 7.69 µM (top of the series) unless noted. An outline of the steps:
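Overnight-plated ME-180 cells bearing a STAT Inducible Element beta-lactamase reporter; 5 h co-exposure to compound and 40 pM IL-6; values normalized to 300 pM IL-6 and 125 nM JAK inhibitor controls.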

Assay [4] deals with Glucocorticoid receptor (Homo sapiens) (UniProt P04150). Briefly: GR-EFC Redistribution (AID 451; calls by dose curve; also: potency is read from the fitted curve at half-maximal effect). Conditions: CHO-K1 GR-EFC translocation, beta-gal luminescence, 2 h. A digest of the protocol:
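Translocation of GR-ED fusion to nuclear EA restores b-gal, read by luminescence after 1 h room-temperature detection. Engineered CHO-K1 biosensor cells, 1,000/well, exposed 2 h at 37 C to titrations up to 46 uM final.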

Assay [5] concerns the target Mitogen-activated protein kinase 10 (Mus musculus) (UniProt Q61831). Briefly: JNK3 AlphaScreen Assay (AID 530; active = well fitted curve in either direction with a large enough effect, not every such curve was filed as active;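 also: kinase came from lysate of stimulated human HepG2 cells; signal reports phosphorylation of biotinylated GST-cJun 1-79 at Ser73 with 10 µM ATP; % is scaled to controls: 0 for no effect and ±100 for the full control effect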). Conditions: JNK3 lysate, c-Jun phosphorylation; series mostly up to 57.1 µM. An outline of the steps: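 qHTS titrations with 15 min compound pre-incubation before adding ATP (10 uM final). Read-out: AlphaScreen of Ser73-phosphorylated biotin-GST-cJun using HepG2 lysate JNK3 activated by IL-1β and TNFα.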

Assay [6] has as its target Dual specificity protein kinase CLK4 (Homo sapiens) (UniProt Q9HAZ1). The experiment in a line: qHTS Assay for Inhibitors of CDC-like Kinase 4 (Kinase-Glo Assay) (AID 1770). Also: nearly all actives have a fitted effect of over 65% in size. Also: potency is read from the fitted curve at half-maximal effect. Conditions: recombinant Clk4, Kinase-Glo ATP depletion luminescence; series mostly up to 66.7 µM. An outline of the steps: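 Readout: Kinase-Glo luminescence from ATP left after a 4.5 h room-temperature reaction of 25 nM Clk4 with 100 uM RS peptide and 1 uM ATP (final). Buffer: 25 mM Tris pH 7.5, 10 mM MgCl2.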

For assay [7] the target is unchanged. The experiment in a line: qHTS Assay for Inhibitors of CDC-like Kinase 4 (ADP-Glo Assay) (AID 1771). Also: nearly all actives have a fitted effect of over 70% in size. Also: potency is read from the fitted curve at half-maximal effect. Conditions: recombinant CLK4, ADP-Glo luminescence; series mostly up to 80 µM. A digest of the protocol: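 Compounds are pin-transferred onto substrate mix (100 uM RS peptide, 1 uM ATP), then 25 nM Clk4 is added. After 1 hr at room temperature, ADP-Glo reagent runs 45 min, detection reagent 30 min, then luminescence is read.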
For orientation: In qHTS, concentration-response curves come from the screen itself.

Assay [8] addresses Ubiquitin carboxyl-terminal hydrolase 1 (Homo sapiens) (UniProt O94782). The experiment in a line: Inhibitors of USP1/UAF1: Pilot qHTS (AID 504865).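 Also: rhodamine fluorescence freed from ubiquitin-rhodamine substrate followed over time; top concentration of the series differs between compounds; % is scaled to controls: 0 for no effect and ±100 for the full control effect; nearly all actives have a fitted effect of over 35% in size.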 Conditions: purified USP1/UAF1, Ub-rhodamine cleavage fluorescence; series mostly up to 54.9 µM. A digest of the protocol: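 1nM USP1/UAF1 + cpd, 15 min RT; start w/ Ub-Rho 150nM final; kinetic FL 480/540 nm, 6 reads q60 s. Buffer 50mM HEPES pH 7.8, 0.5mM EDTA, 1mM TCEP, 0.01% Tween-20, 0.1 mg/ml BSA.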

The nature of assay [9]: Primary qHTS for small molecule stabilizers of the endoplasmic reticulum resident proteome: Secreted ER Calcium Modulated Protein (SERCaMP) assay (AID 1508630). Also: % is scaled to controls: 0 for no effect and ±100 for the full control effect. Conditions: SH-SY5Y GLuc-SERCaMP (Gaussia luciferase released on ER calcium loss) secretion, thapsigargin, luminescence; series mostly up to 38.4 µM. A digest of the protocol:
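The SH-SY5Y reporter protocol was run at 3 concentrations up to 38.3 uM (primary) or 11 concentrations (follow-up): 16 h compound, 100 nM thapsigargin for 4 h, then extracellular luciferase luminescence.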

Assay [10] can be described thus: AP1 Signaling Pathway (AID 357; active = well fitted curve in either direction with a large enough effect, not every such curve was filed as active). Conditions: ME-180 (cervical carcinoma) AP-1-bla reporter, EGF-induced, beta-lactamase ratio, 5 h; at 7.69 µM (top of the series) unless noted. A digest of the protocol: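 AP-1-bla ME-180 cells, Opti-MEM + 0.5% dialyzed FBS, plated overnight 37 °C. Cpd titration + EC50 EGF, 5 h 37 °C. CCF4 2.5 h RT; ex 405, em 460/530 ratio → %activity, AC50.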
Assay [11] addresses Glucocorticoid receptor (Homo sapiens) (UniProt P04150). The experiment in a line: GR-GFP Redistribution (AID 450;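 active = compounds whose dose series gives a full or clear partial fitted curve of increased nuclear translocation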; also: potency is read from the fitted curve at half-maximal effect). Conditions: U2OS GR-GFP nuclear translocation, laser cytometry, 2 h.
Assay [12] concerns the target 3',5'-cyclic-AMP phosphodiesterase 4B (Homo sapiens) (UniProt Q07343). Briefly: qHTS Assay for Inhibitors of PDE-IV (AID 607; active = well fitted activation curve with a large enough effect in the main read-out, with a control signal flat, not every such curve was filed as active; also: % of control where 0% means no effect). Conditions: HEK293 ACTOne CNG channel cells, membrane potential fluorescence; series mostly up to 22.9 µM. An outline of the steps: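 Live HEK293 cells with a modified cyclic nucleotide-gated (CNG) channel report intracellular cAMP via membrane-potential dye fluorescence (ex 535/em 590 nm). Endogenous PDE-IV was targeted. Compounds were tested at up to 22.9 uM final; RO 20-1724 100 uM served as control.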

Assay [13] deals with Cytochrome P450 1A2 (Homo sapiens) (UniProt P05177). Briefly: p450-cyp1a2 (AID 410; calls by dose curve; also: potency is read from the fitted curve at half-maximal effect). Conditions: recombinant CYP1A2, luciferin-ME demethylation, luminescence; series mostly up to 57 µM. An outline of the steps: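 O-Demethylation of luciferin 6' methyl ether by human CYP1A2 is monitored as luciferase luminescence. Substrate sits at Km (100uM); enzyme is 20nM. Values are scaled to 57 uM furafylline as maximal inhibition.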
Sequence of Cytochrome P450 1A2 (Homo sapiens) (P05177 whole entry, looked up): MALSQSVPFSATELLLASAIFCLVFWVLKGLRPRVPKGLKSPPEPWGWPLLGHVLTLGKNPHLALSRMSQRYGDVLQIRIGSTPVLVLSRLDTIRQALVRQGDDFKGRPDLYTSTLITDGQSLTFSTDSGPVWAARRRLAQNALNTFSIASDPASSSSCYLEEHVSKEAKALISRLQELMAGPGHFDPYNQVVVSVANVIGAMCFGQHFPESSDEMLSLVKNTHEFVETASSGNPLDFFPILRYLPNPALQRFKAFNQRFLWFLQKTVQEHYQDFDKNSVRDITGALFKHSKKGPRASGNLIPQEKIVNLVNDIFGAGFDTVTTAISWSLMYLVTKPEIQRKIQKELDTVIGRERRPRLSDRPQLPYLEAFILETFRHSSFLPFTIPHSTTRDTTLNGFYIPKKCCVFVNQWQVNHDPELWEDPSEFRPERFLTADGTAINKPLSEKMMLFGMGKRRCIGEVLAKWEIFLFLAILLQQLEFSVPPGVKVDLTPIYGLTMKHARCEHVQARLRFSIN

The target in assay [14] is Dual specificity protein kinase CLK4 (Homo sapiens) (UniProt Q9HAZ1). Briefly: qHTS Assay for Inhibitors of CDC-like Kinase 4 (ADP-FP Assay) (AID 1795).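 Also: recombinant human CLK4 phosphorylating RS repeat peptide at 1 µM ATP; % is scaled to controls: 0 for no effect and ±100 for the full control effect; nearly all actives have a fitted effect of over 60% in size.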 Conditions: Transcreener ADP fluorescence polarization; series mostly up to 50 µM. An outline of the steps:
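FP readout: Orange Transcreener ADP2 tracer (4 nM) plus ADP antibody, read after 30 min at room temperature. Kinase step: 6.25 nM Clk4, 100 uM RS peptide, 1 uM ATP, pH 7.5, 1 h.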

Assay [15] concerns the target Cytochrome P450 3A4 (Homo sapiens) (UniProt P08684). Briefly: qHTS Assay for Inhibitors and Substrates of Cytochrome P450 3A4 (AID 884). Also: potency is read from the fitted curve at half-maximal effect; nearly all actives have a fitted effect of over 50% in size. Conditions: recombinant CYP3A4, Luciferin-PPXE luminescence; series mostly up to 57.1 µM. A digest of the protocol:
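Luminescent readout of luciferin produced by CYP3A4 (20 nM) dealkylation of Luciferin-PPXE, 25 uM (its KM). NADPH-driven reaction ran 60 min at RT after 10 min compound preincubation; data scaled to 57 uM ketoconazole as 100% inhibition.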

Assay [16] shares this target. Briefly: qHTS Assay for Activators of Cytochrome P450 3A4 (AID 885). Also: nearly all actives have a fitted effect of over 65% in size. Conditions: recombinant CYP3A4, Luciferin-PPXE luminescence, 60 min; series mostly up to 57.1 µM. A digest of the protocol: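 Using 20nM recombinant human CYP3A4 in potassium phosphate (200mM), substrate Luciferin-PPXE at 25uM, luminescent luciferin detection followed a 60-min RT NADPH reaction; data scaled to 57 uM ketoconazole.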

Sequence of Lysosomal acid glucosylceramidase (Homo sapiens) (P04062 whole entry, looked up): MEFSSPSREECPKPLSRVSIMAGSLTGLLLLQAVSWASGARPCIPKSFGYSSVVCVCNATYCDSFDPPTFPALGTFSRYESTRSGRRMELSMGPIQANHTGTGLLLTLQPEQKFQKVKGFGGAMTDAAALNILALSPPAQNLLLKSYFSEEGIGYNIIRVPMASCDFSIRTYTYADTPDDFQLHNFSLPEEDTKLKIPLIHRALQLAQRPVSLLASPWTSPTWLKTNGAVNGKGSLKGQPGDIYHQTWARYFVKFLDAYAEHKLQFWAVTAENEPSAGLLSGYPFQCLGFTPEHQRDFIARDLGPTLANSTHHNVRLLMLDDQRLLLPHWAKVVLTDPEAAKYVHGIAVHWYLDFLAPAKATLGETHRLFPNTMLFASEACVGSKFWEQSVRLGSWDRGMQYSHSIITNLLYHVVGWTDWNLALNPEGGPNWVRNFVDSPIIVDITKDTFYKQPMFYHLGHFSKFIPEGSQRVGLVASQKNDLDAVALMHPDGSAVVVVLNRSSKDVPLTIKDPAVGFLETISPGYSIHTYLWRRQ
Sequence of Dual specificity protein kinase CLK4 (Homo sapiens) (Q9HAZ1 whole entry, looked up): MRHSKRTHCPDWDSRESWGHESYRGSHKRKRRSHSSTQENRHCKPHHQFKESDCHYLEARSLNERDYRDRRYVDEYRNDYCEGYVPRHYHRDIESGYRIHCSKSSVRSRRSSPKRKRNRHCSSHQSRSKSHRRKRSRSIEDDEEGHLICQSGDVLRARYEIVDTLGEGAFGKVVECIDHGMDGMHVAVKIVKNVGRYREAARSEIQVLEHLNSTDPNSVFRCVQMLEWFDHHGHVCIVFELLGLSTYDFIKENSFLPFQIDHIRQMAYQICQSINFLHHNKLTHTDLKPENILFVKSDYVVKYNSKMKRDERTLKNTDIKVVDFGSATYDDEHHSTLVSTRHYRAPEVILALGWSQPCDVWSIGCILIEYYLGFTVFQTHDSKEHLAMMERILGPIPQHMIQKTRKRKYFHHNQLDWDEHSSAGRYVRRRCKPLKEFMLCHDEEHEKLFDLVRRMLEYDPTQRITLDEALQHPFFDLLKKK
Sequence of 3',5'-cyclic-AMP phosphodiesterase 4B (Homo sapiens) (Q07343 whole entry, looked up): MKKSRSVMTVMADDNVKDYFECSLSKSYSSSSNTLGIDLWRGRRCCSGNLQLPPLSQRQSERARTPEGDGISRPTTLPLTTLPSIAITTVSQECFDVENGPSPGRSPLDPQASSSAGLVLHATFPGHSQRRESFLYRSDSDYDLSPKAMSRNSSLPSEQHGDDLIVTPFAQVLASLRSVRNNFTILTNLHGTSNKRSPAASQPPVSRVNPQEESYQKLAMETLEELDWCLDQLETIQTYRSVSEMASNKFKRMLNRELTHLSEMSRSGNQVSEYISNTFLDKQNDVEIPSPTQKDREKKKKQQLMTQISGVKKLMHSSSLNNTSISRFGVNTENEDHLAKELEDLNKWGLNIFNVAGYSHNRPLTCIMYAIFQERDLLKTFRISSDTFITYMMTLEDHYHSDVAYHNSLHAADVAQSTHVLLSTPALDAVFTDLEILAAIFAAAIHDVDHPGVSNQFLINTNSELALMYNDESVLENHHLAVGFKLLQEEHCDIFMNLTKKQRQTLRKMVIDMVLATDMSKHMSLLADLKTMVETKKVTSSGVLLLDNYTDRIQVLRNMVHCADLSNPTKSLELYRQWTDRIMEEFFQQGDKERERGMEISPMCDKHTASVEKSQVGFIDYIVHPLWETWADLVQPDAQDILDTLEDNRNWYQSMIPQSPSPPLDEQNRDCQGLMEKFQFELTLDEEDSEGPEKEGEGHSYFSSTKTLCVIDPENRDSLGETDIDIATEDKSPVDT
Sequence of Ubiquitin carboxyl-terminal hydrolase 1 (Homo sapiens) (O94782 whole entry, looked up): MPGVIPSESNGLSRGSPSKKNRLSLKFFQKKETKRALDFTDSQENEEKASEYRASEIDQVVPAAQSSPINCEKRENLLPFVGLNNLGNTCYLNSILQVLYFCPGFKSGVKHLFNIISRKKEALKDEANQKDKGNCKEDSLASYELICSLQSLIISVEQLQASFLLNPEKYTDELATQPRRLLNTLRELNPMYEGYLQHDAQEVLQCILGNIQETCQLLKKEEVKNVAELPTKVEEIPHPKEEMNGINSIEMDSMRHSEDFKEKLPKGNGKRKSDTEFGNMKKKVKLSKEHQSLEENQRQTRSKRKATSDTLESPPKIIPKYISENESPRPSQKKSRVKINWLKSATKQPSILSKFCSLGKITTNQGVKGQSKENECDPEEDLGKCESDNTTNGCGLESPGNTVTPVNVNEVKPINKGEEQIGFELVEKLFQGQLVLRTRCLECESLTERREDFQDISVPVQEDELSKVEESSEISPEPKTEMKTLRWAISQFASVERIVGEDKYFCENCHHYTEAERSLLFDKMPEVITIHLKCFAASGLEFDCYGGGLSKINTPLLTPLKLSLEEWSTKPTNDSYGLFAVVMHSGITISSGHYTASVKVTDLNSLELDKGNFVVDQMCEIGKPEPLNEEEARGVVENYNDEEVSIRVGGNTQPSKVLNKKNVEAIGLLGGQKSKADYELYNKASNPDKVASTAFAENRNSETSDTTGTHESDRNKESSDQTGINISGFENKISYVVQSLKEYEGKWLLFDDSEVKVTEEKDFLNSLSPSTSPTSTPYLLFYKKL
Sequence of Cytochrome P450 3A4 (Homo sapiens) (P08684 whole entry, looked up): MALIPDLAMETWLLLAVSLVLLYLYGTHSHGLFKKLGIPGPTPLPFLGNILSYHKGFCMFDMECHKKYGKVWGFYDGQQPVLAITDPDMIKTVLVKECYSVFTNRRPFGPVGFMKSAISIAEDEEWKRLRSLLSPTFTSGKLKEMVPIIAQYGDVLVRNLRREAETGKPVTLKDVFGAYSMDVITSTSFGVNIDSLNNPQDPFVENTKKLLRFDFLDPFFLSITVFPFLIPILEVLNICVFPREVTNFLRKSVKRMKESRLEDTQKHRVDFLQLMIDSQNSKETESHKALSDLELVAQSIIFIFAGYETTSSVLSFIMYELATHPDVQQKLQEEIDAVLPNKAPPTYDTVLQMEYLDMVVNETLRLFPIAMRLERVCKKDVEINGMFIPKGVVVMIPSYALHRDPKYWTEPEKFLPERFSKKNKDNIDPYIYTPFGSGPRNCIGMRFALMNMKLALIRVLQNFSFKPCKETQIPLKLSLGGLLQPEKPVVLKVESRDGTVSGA
Sequence of Glucocorticoid receptor (Homo sapiens) (P04150 whole entry, looked up, the tested form may be a part): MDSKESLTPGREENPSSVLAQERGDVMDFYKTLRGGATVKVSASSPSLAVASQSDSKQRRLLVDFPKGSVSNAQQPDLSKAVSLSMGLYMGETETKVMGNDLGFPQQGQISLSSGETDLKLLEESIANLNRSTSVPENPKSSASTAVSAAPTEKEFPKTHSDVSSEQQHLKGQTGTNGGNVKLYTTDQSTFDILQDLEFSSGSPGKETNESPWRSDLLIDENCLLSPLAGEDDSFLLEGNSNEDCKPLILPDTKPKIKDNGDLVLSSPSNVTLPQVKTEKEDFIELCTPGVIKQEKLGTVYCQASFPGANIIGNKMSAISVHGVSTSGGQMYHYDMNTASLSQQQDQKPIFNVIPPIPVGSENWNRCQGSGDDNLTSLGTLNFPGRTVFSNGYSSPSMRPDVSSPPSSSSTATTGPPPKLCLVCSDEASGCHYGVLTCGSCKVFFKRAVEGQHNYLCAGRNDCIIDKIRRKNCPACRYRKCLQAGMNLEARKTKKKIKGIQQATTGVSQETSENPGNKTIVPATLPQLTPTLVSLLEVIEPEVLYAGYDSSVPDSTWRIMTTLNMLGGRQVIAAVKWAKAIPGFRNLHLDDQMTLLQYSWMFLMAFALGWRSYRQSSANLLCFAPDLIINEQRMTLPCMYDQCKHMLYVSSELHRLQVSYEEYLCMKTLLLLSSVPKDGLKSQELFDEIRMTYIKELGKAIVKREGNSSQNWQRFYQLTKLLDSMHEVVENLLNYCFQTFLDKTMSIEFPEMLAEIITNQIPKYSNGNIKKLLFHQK

As for `COc1cccc(-c2nccc(NCCc3c[nH]c4ccc(OC)cc34)n2)c1`, the Potency is 6.96 µM (active) in assay [1], over 46 µM in [4], 25.1 µM (active) in [6] and 28.2 µM (active) in [7]. The activity change, negative = inhibition in assay [2] was -15.8%. The activity, negative = inhibition in [3] is -25.8%. In addition, the Potency result in [5] and in assay [8] was “inactive” each time. In [9], the result was inactive.

On to `CCNc1ncc2nc(-c3cccc(C#N)c3)c(=O)n(Cc3cccc(OC)c3)c2n1`, for which the activity change, negative = inhibition in assay [10] was -6.16%; in [2], -14.9%. The activity, negative = inhibition in [3] is -8.97%. Besides, the Potency is over 9.22 µM in [11] and over 46 µM in assay [4]. Moreover, the Potency entry in assay [5], in [12], in [6], in assay [7] and in [8] was “inactive” in each case. Further, in assay [9], the outcome was inactive.

Take `CN(C)c1ncc2nc(-c3cccs3)c(=O)n(-c3ccccc3)c2n1`: the Potency in assay [1] was over 11.4 µM; in assay [13], 31.6 µM (active); in assay [11] it was over 9.22 µM; in assay [4], over 46 µM. Also, the activity change, negative = inhibition was -9.21% in assay [10] and 6.03% in assay [2]. The activity, negative = inhibition in [3] was 21.3%. The Potency result in assay [5], in [6], in assay [14] and in assay [8] was “inactive” each time. Besides, the result in [9] was inactive.

In the case of `COc1ccc2[nH]cc(CCNc3ccnc(-c4ccccc4Cl)n3)c2c1`, the activity change, negative = inhibition was -9.46% in assay [10] and 5.21% in assay [2]. In addition, the Potency in [13] was 0.398 µM (active); in [11], over 46 µM; in assay [4], over 46 µM; in [15], 2 µM (active); in assay [6], 22.4 µM (active); in assay [7] it was 22.4 µM (active). Further, the activity, negative = inhibition in assay [3] was -20.6%. Also, the Potency entry in assay [12], in [16] and in assay [8] was “inactive” each time. The result in [9] was inactive.

For the molecule `N#Cc1ccccc1-c1ccc2ncnc(NCc3ccccc3)c2c1`, the Potency in assay [1] is over 11.4 µM; in assay [11], over 46 µM; in assay [4], over 46 µM; in [6], 5.01 µM (active); in assay [7], 7.94 µM (active). The activity change, negative = inhibition in assay [10] was -20.7%; in assay [2], 16.5%. The activity, negative = inhibition in assay [3] is 27.7%. For the same molecule, the Potency result in assay [5] was “inactive”. In [9], the result was inactive.

For `Cn1c(=O)c(-c2ccccc2)nc2cnc(OCc3ccccc3)nc21`, the Potency in assay [1] was over 11.4 µM; in [13], 1.58 µM (active); in assay [11], over 9.22 µM; in assay [4] it was over 46 µM. The activity change, negative = inhibition in assay [10] was -1.1%; in assay [2] it was 4.72%. For the same molecule, the activity, negative = inhibition in [3] was -3.56%. The Potency entry in [5], in assay [12], in assay [16], in assay [6], in [14] and in assay [8] was “inactive” in each case. Besides, the result in [9] was inactive.

As to `CN(Cc1ccco1)c1ncncc1-c1cccc(NS(C)(=O)=O)c1`, the activity change, negative = inhibition in assay [10] is -8.59%; in [2] it was -4.49%. The Potency in assay [13] was 15.8 µM (active); in [11], over 46 µM; in assay [4], over 46 µM; in [15], 0.794 µM (active). Also, the activity, negative = inhibition in [3] is 8.28%. Besides, the Potency result in assay [5], in assay [12], in [16], in [6], in [7] and in assay [8] was “inactive” throughout. For the same molecule, the outcome in [9] was inactive.
